Screens (PubChem)
DT40 TDP1 CPT = DT40-hTDP1 cell growth loss with CPT; chicken DT40 Tdp1-/-;hTDP1 cells + 20 nM CPT, ATP luminescence, 48 h; Potency, µM (highest dose often 46.2 µM), inactives show top-dose activity change, negative = growth inhibition, most hits filed as inhibitors; actives 12% (n = 420,000); note: potency is the fitted concentration of half-maximal effect; nearly all actives have a fitted effect of over 55% in size
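Chicken DT40 Tdp1-/- cells stably complemented with human TDP1 were seeded at 400 cells/well in medium containing 20 nM camptothecin, exposed to pin-transferred compounds, and grown at 37 °C for at least 48 hr. Viability was read as ATP luminescence.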
HT1080 IDH1KD tx = HT-1080 IDH1 knockdown cell toxicity (counter line); Potency, µM (doses to about 46.1 µM), for the others: at the top dose activity, negative = toxicity, actives largely listed as cytotoxic; HT-1080 IDH1 knockdown viability, ATP luminescence, 48 h; AID 686971; actives 2% (n = 360,000);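 note: potency is the fitted concentration of half-maximal effect; 0% = DMSO wells and -100% = cell-free medium wells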
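Viability of IDH1-knockdown HT-1080 fibrosarcoma cells was assessed by CellTiter-Glo after 48 h at 37 °C with titrated compound; concentration-effect curves were classified by fit quality and response size.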
IL-1B inflam inh = inflammasome signaling inhibition, IL-1 beta readout | THP-1 LPS/ATP IL-1B secretion, AlphaLISA, 16 h; active compounds read low | activity change, % at 57.5 µM | actives 4.7% (n = 360,000) | AID 743279; in the data active = activity change below about -50%; inconclusive = mostly about -30% to -49%
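Secreted IL-1B measured by AlphaLISA bead assay after 16 h compound exposure of THP-1 cells; compounds (final up to 57.5 uM) added 1 h before LPS (250 ng/mL) and ATP (1.25 mM) stimulation; lower signal means less secretion.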
HT1080-NT tox = kills 2HG-producing HT-1080-NT fibrosarcoma cells. HT-1080-NT fibrosarcoma viability, CellTiter-Glo ATP luminescence, 48 h. actives 1.6% (n = 360,000). Potency, µM (series often up to 46.1 µM), for inactives: top-dose activity, negative = less viability, most hits filed as cytotoxic;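 note: NT is the 2HG producing partner of a matched IDH1 knockdown line; potency is the fitted concentration of half-maximal effect; 0% = DMSO-treated cells and -100% = media-only wells without cells; nearly all actives have a fitted effect of over 55% in size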
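Luminescent CellTiter-Glo readout after 48 hours of compound exposure at 37 degrees C defined viability of HT-1080-NT cells. Activity was normalized to DMSO wells and cell-free media wells; concentration-response curves were fitted and assigned curve classes.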
TDP1 cell noCPT = qHTS for Inhibitors of human tyrosyl-DNA phosphodiesterase 1 (TDP1): qHTS in cells in absence of CPT. DT40 Tdp1-/- hTDP1 cells, no CPT, ATP luminescence, 48 h. Potency, µM (series often up to 46.2 µM), for the others: top-dose activity change, negative = growth inhibition, actives largely listed as inhibitors. actives 15% (n = 420,000); note: potency is the fitted concentration of half-maximal effect; nearly all actives have a fitted effect of over 55% in size
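Growth kinetics read by CellTiter-Glo luminescence after ≥48 hr at 37 °C. Cells: DT40 Tdp1-/- stably carrying human TDP1, 400 per well, compound exposure in the absence of CPT (DMSO vehicle).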
ELG1 DNA repair = inhibitors of ELG1-dependent DNA repair in HEK293T cells | Potency, µM (series often up to 46.1 µM), for inactives: at the highest dose activity change, negative = inhibition, actives largely listed as inhibitors | HEK293T ELG1-luciferase reporter, luminescence, 16 h; DNA damage induced by 5-fluorouridine | actives 2.3% (n = 330,000); note: potency is the fitted concentration of half-maximal effect; nearly all actives have a fitted effect of over 55% in size
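HEK293T cells expressing luciferase-tagged ELG1 (2,000/well) received 5-Fluorouridine plus compound or DMSO for 16 hr at 37 °C. Luciferase was read by ONE-Glo luminescence after 30 min at room temperature.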
An asterisk follows results filed as active; i = inactive; ? = inconclusive; nt = not tested or not shown. In the library only some 19% were active in any assay of this set; here they are far more common. Unless noted, calls come from the whole dose curve; as a rule, active = well fitted curve in the direction sought with a large enough effect; inconclusive = small, poorly fitted or top-dose-only effect, or another doubt; inactive = no such curve, though single readings can be large; an effect the other way counts as inactive or inconclusive. Unless noted, % is set by controls: 0 for no effect and ±100 for the full control effect.

SMILES | DT40 TDP1 CPT | HT1080 IDH1KD tx | IL-1B inflam inh | HT1080-NT tox | TDP1 cell noCPT | ELG1 DNA repair
Cc1cc(C)c(OCC(=O)Nc2nc(-c3ccccn3)cs2)c(C)c1 | 3.7µM* | ? | 31 | -19% | 4.1µM* | ?
CCCN1CCN(CCCNC(=O)CN2C(=O)COc3ccc(C(C)(C)C)cc32)CC1 | -3% | -12% | 0 | -9% | -5% | nt
COc1ccc(CCNC(=O)CCn2c(=O)c3ccccc3n(CC(=O)Nc3ccccc3F)c2=O)cc1OC | -11% | nt | nt | nt | -2% | nt
CCOc1cc(/C=N/NC(=O)CN2CCOCC2)ccc1OCc1ccc(Cl)cc1 | ? | -17% | ? | -4% | ? | -19%
COc1cccc(-c2ccc3ncnc(NCc4ccc5c(c4)OCO5)c3c2)c1 | nt | nt | nt | nt | nt | 8.2µM*
c1nc2nc3c(c(N4CCOCC4)n2n1)CCCC3 | 0% | -1% | -5 | -1% | -4% | 0%
Cc1cc2c(cc1C)C(c1ccccc1Br)CC(=O)N2 (stereo not drawn) | ? | -9% | 39 | -5% | ? | -16%
Cc1csc(SCC(=O)c2cc(C)n(Cc3cccs3)c2C)n1 | 18µM* | ? | -1 | -10% | -78% | ?
CC(=O)c1cccc(N=Nc2c(-c3ccccc3)[nH]n(-c3ccccc3)c2=O)c1 | ? | 0% | 9 | 8% | ? | 8.2µM*
Cc1ccc(-n2ncc3c(N4CCCC(C)C4)ncnc32)c(C)c1 (stereo not drawn) | 8.2µM* | 6% | -11 | 16% | 7.3µM* | ?
O=[N+]([O-])c1ccc(Nc2nc(N/N=C/c3cccc(F)c3)nc(N3CCCC3)n2)cc1 | 6.5µM* | -12% | ? | -10% | 8.2µM* | 4.6µM*
COc1ccc(/C=N/NC(=O)c2ccco2)cc1Cn1nc(C)cc1C | -2% | 9% | 19 | 3% | -21% | 21%
Cc1ccccc1CN1CCN(C(=O)c2cc(-c3ccncc3)nc3ccccc23)CC1 | 21µM* | 2% | 0 | -17% | 12µM* | 9%
CCN(CC)C(=O)C1=C(C)N(CCC2=CCCCC2)C(=O)C(CC(=O)NCc2cccc3ccccc23)C1 (stereo not drawn) | 16µM* | ? | -57* | ? | ? | nt
CC(C)SC1=NC(C)(C)C=C(/C=C/c2c(Cl)cccc2Cl)N1 | ? | 21µM* | -82* | ? | ? | -21%
O=C(Nc1ccc(Cl)cc1F)c1ccc2c(c1)C(=O)N(Cc1ccncc1)C2=O | 0% | 3% | -10 | -14% | ? | -2%
O=S(=O)(c1ccc(C2CCCCC2)cc1)N1CCCC1 | ? | 2% | -65* | -1% | ? | -2%
COc1ccccc1CNC(=O)c1ccc(CS(=O)(=O)c2ccc(C)cc2)o1 | ? | -2% | 1 | -8% | -29% | -1%
COC(=O)c1ccc(C(=O)NC2CCCc3c2cnn3-c2ccc(C)c(C)c2)cc1 (stereo not drawn) | 1.3µM* | 23µM* | 8 | 15µM* | 1µM* | -3%
Cc1ccc(-c2nc3cnccn3c2Nc2ccccc2)o1 | 21µM* | 7% | 36 | 22% | 21µM* | 25%
O=C(NNc1nc(Nc2ccccc2)nc(N2CCOCC2)n1)Nc1ccc(Cl)cc1 | 21µM* | ? | 21 | ? | ? | -7%
CCOC(=O)c1ccc(-n2c(C)nc3ccc(Br)cc3c2=O)cc1 | ? | 4% | 12 | 14% | ? | ?
c1ccc(CNCCCNCCCCNCCCNCc2ccccc2)cc1 | ? | 5.2µM* | -110* | ? | 21µM* | nt
Cc1ccc(Oc2ccc(C(F)(F)F)cc2[N+](=O)[O-])c([N+](=O)[O-])n1 | -22% | 2% | ? | 10% | -20% | ?
